# From the supplement of paper PMC3334620
# The full ranking holds about 33,000 sequences; the median of “E-score (-0.5 to 0.5)” is about -0.016, and the highest 2% start at about 0.32. Only a selection was taken, and the highest values are over-represented in it overall.
# Molecular target: T1, Stp1 (UniProt B3LFK1)
# T1 sequence: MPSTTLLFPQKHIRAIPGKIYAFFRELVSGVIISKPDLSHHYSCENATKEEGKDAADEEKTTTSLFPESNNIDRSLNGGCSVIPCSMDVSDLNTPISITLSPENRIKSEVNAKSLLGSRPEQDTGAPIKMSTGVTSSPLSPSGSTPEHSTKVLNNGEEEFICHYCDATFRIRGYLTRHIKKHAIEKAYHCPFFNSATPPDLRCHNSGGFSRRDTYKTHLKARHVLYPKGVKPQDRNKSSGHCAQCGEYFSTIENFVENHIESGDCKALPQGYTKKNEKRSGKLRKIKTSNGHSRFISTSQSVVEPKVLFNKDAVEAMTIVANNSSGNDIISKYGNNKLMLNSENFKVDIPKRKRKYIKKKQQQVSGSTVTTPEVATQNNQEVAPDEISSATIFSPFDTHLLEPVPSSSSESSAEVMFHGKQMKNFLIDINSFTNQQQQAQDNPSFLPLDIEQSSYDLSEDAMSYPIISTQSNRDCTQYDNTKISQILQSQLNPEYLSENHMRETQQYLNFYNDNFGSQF
# Assay: PBM E-score (8-mer binding enrichment) (E-score (-0.5 to 0.5)); higher = stronger / more preferred TF binding
# Conditions: protein concentration: 200 nM; construct: GST-full length
# Method: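 Universal 'all 10-mer' protein binding microarrays (Agilent AMADID 015681) probed with GST-tagged S. cerevisiae TFs (full-length or DBD) made by in vitro transcription/translation (PURExpress), about 100-200 nM. Bound TF was detected with fluorescent anti-GST. Each ungapped 8-mer (which stands for itself and its reverse complement) is scored by the PBM enrichment score (E-score), a modified Wilcoxon-Mann-Whitney statistic from -0.5 to +0.5, computed with the Universal PBM Analysis Suite. Scale: above 0.35 generally sequence-specific binding.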
row,Sequence,PBM E-score
1,AGAGGCGC,0.327
2,TACCGCAA,0.117
3,CCGTTTAC,0.235
4,AAACGCTT,-0.0887
5,AGCGGCTG,0.0689
6,GCGTTGAA,0.138
7,ATGCCACG,0.275
8,AGGCCGCA,0.162
9,CGATGATC,-0.0137
10,GTTCAAAA,0.185
11,ACTGGCAT,-0.0932
12,ACGGCTCC,0.449
13,AAATGTCC,-0.229
14,GGCCGTAA,0.192
15,AGCGCCGC,0.481
16,AGCACCAC,-0.134
17,ACACGGAT,0.315
18,GCCATACC,-0.0417
19,AAGGCGGA,-0.099
20,ACAGGGCA,0.244
21,GGTGCGAC,-0.0804
22,AAAGGGGG,-0.423
23,CGGCGCAG,0.428

row,Sequence,PBM E-score
1,AGGGCACA,0.334
2,GCACGAAC,0.101
3,AAGCCGCT,0.265
4,GCCGGCGC,0.346
5,CCTAGCCA,-0.0258
6,ATGCCGCG,0.475
7,CTGCTGCA,-0.169
8,AACAGTCC,-0.215
9,ATCGTTTC,-0.0261
10,AAGCGCCG,0.465
11,ACAAGGCC,-0.026
12,GCAGCGCC,0.33
13,AGGCGTAC,0.137
14,AGCGCCTA,0.182
15,CGGCGTAA,0.39
16,AACGCGGC,0.443
17,ACGGCATC,0.48
18,GGGGCACC,0.0924
19,AAAGTGCC,0.201
20,GCGGCACC,0.477
21,TAGGCACA,0.132
22,AACGGCGC,0.477
23,ATATGGGC,-0.0537

row,Sequence,PBM E-score
1,ACGTACGG,0.292
2,ACCCGTAC,0.0646
3,GATCCTAC,-0.1
4,CACCATAC,-0.0768
5,ATACGCCA,0.0267
6,GATACGAC,0.0153
7,GCCGCGAC,0.282
8,ACCCTTTC,-0.15
9,ATTGGTGA,-0.0777
10,AGGGCGTG,-0.0356
11,ACGGCGGC,0.445
12,CCGCGCGC,0.381
13,CTGCCGTA,0.343
14,GCACGTGA,0.135
15,ACATGCCT,0.066
16,ATTTTGAA,0.277
17,CCGCGTGA,0.313
18,AGACGTCT,-0.219
19,ACGCGTGC,0.191
20,CGCCTTTC,0.354
21,CCTTTTTC,0.104
22,ACGCCTCC,-0.102
23,CGGCCGGA,-0.15

row,Sequence,PBM E-score
1,ACGGCTGA,0.147
2,AGGCACTA,0.301
3,CCGTGCGC,0.433
4,ACAACGAT,0.00545
5,AGCGCCTG,-0.0292
6,ACTAAAGT,-0.0712
7,AGGCCAGA,-0.103
8,CAATTAGG,0.104
9,GAAGGCAA,0.218
10,ACCGCCGC,0.389
11,GAACGGCA,0.468
12,ACGTGTTA,0.116
13,AAGCACCC,-0.224
14,ACCTTACC,0.0147
15,GGGCAAAA,0.142
16,GACTAGCC,-0.194
17,ACGCCTAC,-0.0656
18,ACGGCTAT,0.349
19,CAGCCGCA,0.215
20,CAACCAGA,0.0587
21,AGACGCCA,0.00574
22,ACAACAAT,0.0375
23,CCCCGCAC,-0.00823

row,Sequence,PBM E-score
1,AGTTCTAA,-0.0232
2,ACAGATAA,-0.0189
3,GAGACAGA,-0.0347
4,TCGGCTCA,-0.0668
5,CTGCGCTC,-0.214
6,GAGGAGGC,0.00167
7,AAAAGCTC,-0.131
8,CAGTACGC,-0.111
9,CTTGTGGA,0.016
10,AGGGTCAT,-0.233
11,ATGCCGGC,0.0928
12,AATGCACC,-0.0414
13,ACAGTCGA,-0.262
14,ACAAGGCA,0.315
15,CGTACGGC,0.482
16,CCTTAACC,-0.221
17,TAAGTCAA,-0.0101
18,GAGCTCTA,-0.101
19,CTGCGGCC,0.214
20,TAAGATTA,0.0404
